PubChem BioAssay (Tox21)
Several values for one entry are separate records, joined by “and”; a condition that tells them apart may be missing. Identical values can stand only once. Results filed as inconclusive are left out. Activity calls are given as the source filed them. Unless noted, calls follow the shape of the dose curve; as a rule, active = well fitted curve in the direction sought with a large enough effect in the repeat runs; inconclusive = weak or mixed curves; inactive = no such curve, though single readings can be large; an effect the other way counts as inactive or inconclusive.

Assays:
[1] = qHTS assay to test for compound auto fluorescence at 535 nm (green) in HEK293 cells (AID 720680)
[2] = qHTS assay to test for compound auto fluorescence at 460 nm (blue) in HEK293 cell free culture (AID 720681)
Summary of the method: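 Blue fluorescence (Ex 405/Em 460 nm, triamterene-equivalent) was read immediately after pin transfer of compound or DMSO into medium (DMEM, 10% FBS) without cells.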

[3] = qHTS assay to test for compound auto fluorescence at 535 nm (green) in HEK293 cell free culture (AID 720682)
Summary of the method: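 Green-label autofluorescence (485 nm excitation, 535 nm emission) measured on compound added to cell-free culture medium (DMEM, 10% FBS). Output is expressed relative to fluorescein.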

[4] = qHTS assay to test for compound auto fluorescence at 590 nm (red) in HEK293 cell free culture (AID 720683)
Summary of the method: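 Red-channel autofluorescence of compounds in culture medium (DMEM, 10% FBS), no cells, measured at 540/590 nm. Rose Bengal sodium is the reference fluorophore for equivalence.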

[5] = qHTS assay to test for compound auto fluorescence at 590 nm (red) in HepG2 cell free culture (AID 720684)
Summary of the method: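 No cells present: MEM + 10% FBS only. Compound pinned in, red label read (540/590 nm). Activity = fluorescence equivalent to Rose Bengal sodium.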

[6] = qHTS assay to test for compound auto fluorescence at 460 nm (blue) in HepG2 cell free culture (AID 720685)
Summary of the method: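 Cell-free plates of MEM plus 10% FBS received 23 nL compound or DMSO vehicle; blue-channel (405/460 nm) intensity scored against triamterene as reference fluorophore.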

[7] = qHTS assay to test for compound auto fluorescence at 460 nm (blue) in HepG2 cells (AID 720687)
Summary of the method: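 Blue-channel autofluorescence (Ex/Em 405/460 nm, triamterene-equivalent) was measured after 1 hr compound exposure at 37 C, 5% CO2. Cells were HepG2, plated overnight at 37 C in MEM plus 10% FBS.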

[8] = target: Glucocorticoid receptor (Homo sapiens) (UniProt P04150); assay: qHTS assay to identify small molecule agonists of the glucocorticoid receptor (GR) signaling pathway (AID 720691; active = well fitted activation curve with a large enough effect in the signal ratio in the repeat runs, not every such curve was filed as active; the % refers to the signal ratio)
Glucocorticoid receptor (Homo sapiens), sequence (P04150 whole entry, looked up): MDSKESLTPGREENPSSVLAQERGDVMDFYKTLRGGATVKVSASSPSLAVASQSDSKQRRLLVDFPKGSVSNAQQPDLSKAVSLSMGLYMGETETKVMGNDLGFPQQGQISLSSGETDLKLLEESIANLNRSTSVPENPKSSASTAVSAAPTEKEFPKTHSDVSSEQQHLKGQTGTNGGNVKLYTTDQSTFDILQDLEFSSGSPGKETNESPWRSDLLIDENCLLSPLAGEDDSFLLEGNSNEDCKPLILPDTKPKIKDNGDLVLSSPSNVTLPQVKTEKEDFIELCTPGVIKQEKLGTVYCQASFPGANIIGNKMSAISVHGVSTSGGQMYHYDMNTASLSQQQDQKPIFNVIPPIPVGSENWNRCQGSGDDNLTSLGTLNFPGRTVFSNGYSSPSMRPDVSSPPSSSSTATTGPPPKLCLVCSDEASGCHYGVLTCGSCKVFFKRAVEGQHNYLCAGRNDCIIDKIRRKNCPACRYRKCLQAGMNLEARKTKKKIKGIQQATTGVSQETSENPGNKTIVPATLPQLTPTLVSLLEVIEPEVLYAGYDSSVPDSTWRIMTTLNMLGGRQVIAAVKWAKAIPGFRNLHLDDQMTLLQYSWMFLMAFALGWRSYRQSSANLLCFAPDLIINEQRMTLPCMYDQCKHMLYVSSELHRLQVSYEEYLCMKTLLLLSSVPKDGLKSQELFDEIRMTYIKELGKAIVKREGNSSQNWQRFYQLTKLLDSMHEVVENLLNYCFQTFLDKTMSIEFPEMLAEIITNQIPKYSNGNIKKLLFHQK
Summary of the method: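 Agonist-mode qHTS in HeLa cells stably expressing a glucocorticoid-response-element beta-lactamase reporter. Fluorescence intensity read with FRET substrate (2 h, room temperature) after 18 h compound treatment at 37 C.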

[9] = target: Glucocorticoid receptor (Homo sapiens) (UniProt P04150); assay: qHTS assay to identify small molecule antagonists of the glucocorticoid receptor (GR) signaling pathway (AID 720692; active = well fitted inhibition curve with a large enough effect in the signal ratio in the repeat runs, not every such curve was filed as active; the % refers to the signal ratio)
Summary of the method: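 Inhibition of dexamethasone-driven (5 nM final) beta-lactamase expression was measured in GRE-reporter HeLa cells over 18 h at 37C. Fluorescence was read after 2 h with the B/G FRET substrate at room temperature.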

[10] = qHTS assay to identify small molecule antagonists of the glucocorticoid receptor (GR) signaling pathway - cell viability counter screen (AID 720693); also: nearly all actives have a fitted effect of over 55% in size; also: potency is read from the fitted curve at half-maximal effect
[11] = qHTS assay for identifying genotoxic compounds that show differential cytotoxicity against isogenic chicken DT40 cell lines with known DNA damage response pathways - wild type cell line (AID 743012); also: nearly all actives have a fitted effect of over 60% in size; also: potency is read from the fitted curve at half-maximal effect
Summary of the method: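 Viability by ATP luminescence (CellTiter-Glo, 30 min RT) after 40 h compound treatment at 37 C/5% CO2, using 300 parental DNA repair-proficient DT40 cells per well.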

[12] = qHTS assay for identifying genotoxic compounds that show differential cytotoxicity against isogenic chicken DT40 cell lines with known DNA damage response pathways - Rev3 mutant cell line (AID 743014); also: nearly all actives have a fitted effect of over 55% in size; also: potency is read from the fitted curve at half-maximal effect
[13] = qHTS assay to identify small molecule antagonists of the androgen receptor (AR) signaling pathway - cell viability counter screen (AID 743033; also: nearly all actives have a fitted effect of over 45% in size)
[14] = qHTS assay to identify small molecule antagonists of the androgen receptor (AR) signaling pathway using the MDA cell line - cell viability counter screen (AID 743041; also: nearly all actives have a fitted effect of over 45% in size)
Summary of the method: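 Using the breast carcinoma line MDA-kb2 AR-luc, test chemicals were co-incubated with R1881 for 16 h; CellTiter-Fluor reagent, added at 15.5 h, provided a fluorescence measure of live cells.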

[15] = qHTS assay to test for compound auto fluorescence at 535 nm (green) in HepG2 cell free culture (AID 720686)
[16] = qHTS assay for identifying genotoxic compounds that show differential cytotoxicity against isogenic chicken DT40 cell lines with known DNA damage response pathways - Rad54/Ku70 mutant cell line (AID 743015); also: nearly all actives have a fitted effect of over 60% in size; also: potency is read from the fitted curve at half-maximal effect
[17] = target: Androgen receptor (Homo sapiens) (UniProt P10275); assay: qHTS assay to identify small molecule agonists of the androgen receptor (AR) signaling pathway using the MDA cell line (AID 743040; also: nearly all actives have a fitted effect of over 20% in size); details: MDA-kb2 AR-luc cells, MMTV luciferase, 16 h; activity change: at 70.3 µM (top of the series), hits give high values
Androgen receptor (Homo sapiens), sequence (P10275 whole entry, looked up): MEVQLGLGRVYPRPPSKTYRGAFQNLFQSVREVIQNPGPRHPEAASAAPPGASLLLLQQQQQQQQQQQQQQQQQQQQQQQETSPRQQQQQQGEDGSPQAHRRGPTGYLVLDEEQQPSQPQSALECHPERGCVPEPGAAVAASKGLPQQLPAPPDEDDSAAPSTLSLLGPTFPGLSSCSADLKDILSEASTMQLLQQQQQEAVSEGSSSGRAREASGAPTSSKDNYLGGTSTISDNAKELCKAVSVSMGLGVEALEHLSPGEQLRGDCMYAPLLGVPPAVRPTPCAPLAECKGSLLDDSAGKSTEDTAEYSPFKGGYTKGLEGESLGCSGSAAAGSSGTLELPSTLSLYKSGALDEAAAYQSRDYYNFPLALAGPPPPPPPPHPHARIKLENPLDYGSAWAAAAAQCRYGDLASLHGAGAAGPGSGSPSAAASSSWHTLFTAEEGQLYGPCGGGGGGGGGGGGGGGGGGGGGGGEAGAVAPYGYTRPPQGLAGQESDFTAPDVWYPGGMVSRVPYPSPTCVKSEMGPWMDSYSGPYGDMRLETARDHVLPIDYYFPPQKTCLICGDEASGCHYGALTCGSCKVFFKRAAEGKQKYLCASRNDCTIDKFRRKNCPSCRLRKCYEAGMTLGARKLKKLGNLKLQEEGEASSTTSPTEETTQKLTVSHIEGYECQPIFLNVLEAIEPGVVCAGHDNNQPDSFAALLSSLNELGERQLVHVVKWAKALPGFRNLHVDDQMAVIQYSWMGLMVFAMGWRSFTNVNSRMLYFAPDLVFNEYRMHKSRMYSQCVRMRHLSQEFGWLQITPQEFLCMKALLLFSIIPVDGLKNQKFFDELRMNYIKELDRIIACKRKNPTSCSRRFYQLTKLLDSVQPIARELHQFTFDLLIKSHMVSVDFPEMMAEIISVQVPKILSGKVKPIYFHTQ
Summary of the method: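 Stable MMTV-luciferase reporter in MDA-kb2 cells; note the promoter carries GR as well as AR response elements. 16 h compound treatment, 37C, 0% CO2; ONE-Glo luminescence endpoint.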

[18] = target: Androgen receptor (Homo sapiens) (UniProt P10275); assay: qHTS assay to identify small molecule antagonists of the androgen receptor (AR) signaling pathway using the MDA cell line (AID 743042; also: nearly all actives have a fitted effect of over 55% in size)
Summary of the method: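 Antagonist mode: compounds plus R1881 agonist added to MDA-kb2 AR-luc cells, incubated 16 h at 37C. Luciferase reporter luminescence quantified, with multiplexed CellTiter-Fluor readout for cell viability.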

[19] = target: Androgen receptor (Homo sapiens) (UniProt P10275); assay: qHTS assay to identify small molecule antagonists of the androgen receptor (AR) signaling pathway (AID 743035; active = well fitted inhibition curve with a large enough effect in the signal ratio in the repeat runs, not every such curve was filed as active; the % refers to the signal ratio)
Summary of the method: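 Antagonist mode: AR-bla HEK293 cells co-treated with test compounds and agonist R1881 for 16 h at 37C, 5% CO2. Beta-lactamase activity read as FRET fluorescence after 2 h room-temperature substrate loading.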

[20] = target: Androgen receptor (Homo sapiens) (UniProt P10275); assay: qHTS assay to identify small molecule agonists of the androgen receptor (AR) signaling pathway (AID 743036; active = well fitted activation curve with a large enough effect in the signal ratio in the repeat runs, with a control signal flat, not every such curve was filed as active; the % refers to the signal ratio)
Summary of the method: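 AR-UAS-bla HEK293 cells, plated 4 h before dosing, were treated with compound for 16 h at 37C. beta-Lactamase reporter read after 2 h with LiveBLAzer B/G FRET substrate at room temperature.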
% is scaled to controls: 0 for no effect and ±100 for the full control effect.

CC(Oc1cc(Cl)c(Cl)cc1Cl)C(=O)O (stereo not drawn)
inactive: outcome [1] | outcome [2] | outcome [3] | outcome [4] | outcome [5] | outcome [6] | outcome [7] | Potency [8] | Potency [9] | Potency [10] | Potency [11] | Potency [12] | Potency [13] | Potency [14]

C=CCN1C[C@H](C)N([C@H](c2ccc(C(=O)N(CC)CC)cc2)c2cccc(OC)c2)C[C@H]1C
inactive: outcome [1] | outcome [2] | outcome [3] | outcome [4] | outcome [5] | outcome [15] | outcome [7] | Potency [8] | Potency [9] | Potency [10] | Potency [13] | Potency [14]
active: Potency [11] 8.41 µM | Potency [12] 13.3 µM | Potency [16] 18.8 µM

CC(C)(C)OOC(C)(C)CCC(C)(C)OOC(C)(C)C
inactive: outcome [1] | outcome [2] | outcome [3] | outcome [4] | outcome [5] | outcome [6] | outcome [7] | Potency [8] | Potency [9] | Potency [10] | Potency [11] | Potency [13] | Potency [14]
active: Potency [12] 68.6 µM

CC(C)(C)CC(C)(C)c1ccc(O)cc1
active: Potency [10] 24.5 µM | Potency [11] 23.7 µM and 12.2 µM | Potency [12] 11.9 µM and 19.3 µM | Potency [16] 27.3 µM
inactive: outcome [1] | outcome [2] | outcome [3] | outcome [4] | outcome [5] | outcome [6] | outcome [7] | Potency [13] | Potency [17] | Potency [18]

COC(=O)Cc1ccccc1
inactive: outcome [1] | outcome [2] | outcome [3] | outcome [4] | outcome [5] | outcome [15] | outcome [7] | Potency [8] | Potency [9] | Potency [10] | Potency [11] | Potency [12] | Potency [16] | Potency [13] | Potency [14]

CCCCC(CC)CO[N+](=O)[O-] (stereo not drawn)
inactive: outcome [1] | outcome [2] | outcome [3] | outcome [4] | outcome [5] | outcome [15] | outcome [7] | Potency [8] | Potency [9] | Potency [10] | Potency [11] | Potency [12] | Potency [16] | Potency [13] | Potency [14]

CCOC(=O)c1cncn1C(C)c1ccccc1 (stereo not drawn)
inactive: fluorescence, % of fluorescein [1] -0.183% [at 18.6 µM] | fluorescence, % of fluorescent control [2] -0.0565% [at 18.6 µM] | activity change [3] -0.219% [at 18.6 µM] | fluorescence, % of fluorescent control [4] 0.175% [at 18.6 µM] | fluorescence, % of Rose Bengal [5] 0.117% [at 18.6 µM] | fluorescence, % of fluorescein control [15] 0.0291% [at 18.6 µM] | fluorescence, % of fluorescent control [7] 0.278% [at 18.6 µM] | Potency [8] | Potency [11] | Potency [12] | Potency [16] | Potency [13] | Potency [14]

COC(=O)C1(O)c2ccccc2-c2ccccc21
inactive: outcome [1] | outcome [2] | outcome [3] | outcome [4] | outcome [5] | outcome [15] | outcome [7] | Potency [8] | Potency [9] | Potency [10] | Potency [16] | Potency [13] | Potency [19] | Potency [20] | Potency [17] | Potency [14] | Potency [18]

COc1ccccc1N1CCNCC1
inactive: outcome [1] | outcome [2] | outcome [3] | outcome [4] | outcome [5] | outcome [6] | outcome [7] | Potency [8] | Potency [9] | Potency [10] | Potency [11] | Potency [12] | Potency [16] | Potency [13] | Potency [14]

Cc1nc(N(C)C)nc(OC(=O)N(C)C)c1C
inactive: outcome [1] | outcome [2] | outcome [3] | outcome [4] | outcome [5] | outcome [6] | outcome [7] | Potency [8] | Potency [9] | Potency [10] | Potency [11] | Potency [12] | Potency [16] | Potency [13] | Potency [14]

COc1ccc(C(=O)c2c(C)n(CCN3CCOCC3)c3ccccc23)cc1
active: Potency [11] 26.6 µM | Potency [12] 26.6 µM | Potency [16] 29.8 µM
inactive: outcome [1] | outcome [2] | outcome [3] | outcome [4] | outcome [5] | outcome [6] | outcome [7] | Potency [8] | Potency [14]

CCOP(=S)(OCC)Oc1ccc(S(C)=O)cc1 (stereo not drawn)
inactive: outcome [1] | outcome [2] | outcome [3] | outcome [4] | outcome [5] | outcome [15] | outcome [7] | Potency [13] | Potency [14]
